# Reference: a collection of fitness landscapes (doi:10.1126/science.1257360)
# The full ranking holds about 140,000 sequences; the median of “enrichment ratio after two sorts for PhoP signalling” is about 0, and the highest 2% start at about 11. The sample holds the highest values, similar sequences and a random draw of the others, so the mix is not that of the screen.
# B1: PhoQ; a variant is named by its letters at X, in order, P23837 (parent)
# chain: MKKLLRLFFPLSLRVRFLLATAAVVLVLSLAYGMVALIGYSVSFDKTTFRLLRGESNLFYTLAKWENNKLHVELPENIDKQSPTMTLIYDENGQLLWAQRDVPWLMKMIQPDWLKSNGFHEIEADVNDTSLLLSGDHSIQQQLQEVREDDDDAEMTHSVAVNVYPATSRMPKLTIVVVDTIPVELKSSYMVWSWFIYVLSANLLLVIPLLWVAAWWSLRPIEALAKEVRELEEHNRELLNPATTRELTSLVRNLNRLLKSERERYDKYRTTLTDLTHSLKTPLXXLQXXLRSLRSEKMSVSDAEPVMLEQISRISQQIGYYLHRASMRGGTLLSRELHPVAPLLDNLTSALNKVYQRKGVNISLDISPEISFVGEQNDFVEVMGNVLDNACKYCLEFVEISARQTDEHLYIVVEDDGPGIPLSKREVIFDRGQRVDTLRPGQGVGLAVAREITEQYEGKIVAGESMLGGARMEVIFGRQHSAPKDE
# Variants of: B1
# Experiment: enrichment ratio after two sorts for PhoP signalling (ratio (wild type AVST 3.29)); higher = more functional
# Conditions: with PhoP (E. coli)
row,Variant,enrichment ratio
1,TIYV,16.6
2,RIAN,≤ 0.25
3,TIKH,≤ 0.25
4,TITV,15.1
5,TIAN,19.6
6,TIDV,≤ 0.25
7,TIQH,12.6
8,TIWV,≤ 0.25
9,TIFI,0.264
10,WITV,≤ 0.25
11,TIQN,5.05
12,TIMV,1.5
13,PPYV,≤ 0.25
14,EETS,≤ 0.25
15,VSPI,≤ 0.25
16,TIVK,≤ 0.25
17,TIFP,≤ 0.25
18,TIFC,≤ 0.25
19,TIFA,≤ 0.25
20,TIGS,15
21,TIQP,≤ 0.25
22,TIAA,12
23,TIQQ,16.4
24,TITC,12.2

row,Variant,enrichment ratio
1,TINK,7.27
2,AIAA,9.24
3,TIAD,≤ 0.25
4,AMHL,≤ 0.25
5,PQHY,≤ 0.25
6,EMES,≤ 0.25
7,LHSI,≤ 0.25
8,LTDV,≤ 0.25
9,PMYR,≤ 0.25
10,LERK,≤ 0.25
11,TIQR,16
12,TIRI,2.01
13,TINT,4.95
14,TIGR,5.97
15,TIEH,27.9
16,TITD,≤ 0.25
17,TITH,1.26
18,TINH,34.4
19,TIMD,≤ 0.25
20,RIEH,≤ 0.25
21,TIGD,11.6
22,WIQR,≤ 0.25
23,FADQ,≤ 0.25
24,MASY,≤ 0.25

row,Variant,enrichment ratio
1,PWSE,≤ 0.25
2,ECDR,≤ 0.25
3,AKEC,≤ 0.25
4,PVAT,≤ 0.25
5,GNSV,8.29
6,NGSV,≤ 0.25
7,GIMV,2.38
8,MGSK,≤ 0.25
9,TGSV,17.2
10,RGSV,≤ 0.25
11,GGSV,23.9
12,MGSV,15.6
13,YHSV,≤ 0.25
14,GISV,11.2
15,MGWR,≤ 0.25
16,NISV,3.96
17,YIFP,≤ 0.25
18,IYDW,≤ 0.25
19,LKWY,≤ 0.25
20,FTWQ,≤ 0.25
21,GEMI,84
22,GANW,≤ 0.25
23,GAMI,18.9
24,GEMS,4.64

row,Variant,enrichment ratio
1,GEMD,≤ 0.25
2,GAMV,≤ 0.25
3,HTQK,≤ 0.25
4,QEKV,≤ 0.25
5,MKDS,≤ 0.25
6,VMDC,≤ 0.25
7,HYLA,≤ 0.25
8,SGAT,5.6
9,SHAI,≤ 0.25
10,SGAI,12.3
11,CFAI,≤ 0.25
12,NHAI,≤ 0.25
13,NSAI,0.375
14,RGAI,≤ 0.25
15,TSAI,16.9
16,SGKR,≤ 0.25
17,TGAI,12.3
18,THAI,14.8
19,KSAI,≤ 0.25
20,HRPD,≤ 0.25
21,FYDW,≤ 0.25
22,TKHK,≤ 0.25
23,AFWS,≤ 0.25
24,EVSQ,≤ 0.25

row,Variant,enrichment ratio
1,SCCW,5.25
2,TARR,0.314
3,PTWW,≤ 0.25
4,ADAI,4.82
5,TDAI,13.6
6,KDAI,≤ 0.25
7,NQSC,≤ 0.25
8,TQTA,5.01
9,TQTM,22.5
10,TQSC,15.3
11,TQTK,≤ 0.25
12,TQTC,18.9
13,GQTM,≤ 0.25
14,TQFC,8.5
15,FQTM,≤ 0.25
16,FPER,≤ 0.25
17,LWDG,≤ 0.25
18,AHGV,≤ 0.25
19,AGGV,11.4
20,AIGV,≤ 0.25
21,AEHV,≤ 0.25
22,AMGV,≤ 0.25
23,AEGV,17.5
24,VYHA,≤ 0.25

row,Variant,enrichment ratio
1,ALVG,1.71
2,HEES,≤ 0.25
3,LAFL,2.72
4,AFDH,≤ 0.25
5,ALQN,≤ 0.25
6,ACTI,5.16
7,ALNL,1.07
8,ACTC,4.29
9,ACPN,≤ 0.25
10,ALVN,13.7
11,ACGM,≤ 0.25
12,ACVN,31.5
13,ACIM,30.7
14,ACWM,≤ 0.25
15,ACTM,11.9
16,ACNL,≤ 0.25
17,NDFR,2.54
18,FPHA,≤ 0.25
19,HDNY,≤ 0.25
20,QCKR,≤ 0.25
21,LDKY,≤ 0.25
22,YWPF,≤ 0.25
23,DPVE,≤ 0.25
24,NGRY,≤ 0.25

row,Variant,enrichment ratio
1,ACQN,≤ 0.25
2,ACAM,30.7
3,YTVN,≤ 0.25
4,ACAK,0.412
5,ATVN,19.4
6,KCAE,≤ 0.25
7,ATPN,≤ 0.25
8,ACAT,0.287
9,ACAN,15.5
10,ACAE,15.5
11,ACRM,≤ 0.25
12,ACAV,3.32
13,CLIL,≤ 0.25
14,RMFK,≤ 0.25
15,PFPY,≤ 0.25
16,RDQR,≤ 0.25
17,IEIS,≤ 0.25
18,IVGI,≤ 0.25
19,EILP,≤ 0.25
20,ACNM,≤ 0.25
21,ACVM,12.1
22,ACPM,0.39
23,PFDF,≤ 0.25
24,MKVH,≤ 0.25

row,Variant,enrichment ratio
1,TKVK,≤ 0.25
2,AKVI,5.34
3,TKVQ,11.7
4,TKVA,18.4
5,TKVG,1.43
6,TKVI,30.1
7,HKVI,≤ 0.25
8,HKVH,≤ 0.25
9,AKVQ,2.82
10,KKVQ,≤ 0.25
11,TKVH,12.3
12,RIDW,≤ 0.25
13,SRWP,≤ 0.25
14,PCHL,≤ 0.25
15,IMSS,≤ 0.25
16,RNRM,≤ 0.25
17,QWVH,≤ 0.25
18,AEDM,≤ 0.25
19,YQHC,≤ 0.25
20,TKVV,16.7
21,HKVV,≤ 0.25
22,AKVV,11
23,AKVM,≤ 0.25
24,HKMA,≤ 0.25

row,Variant,enrichment ratio
1,MEMA,≤ 0.25
2,TKVM,36.7
3,MKVM,≤ 0.25
4,TKMA,20.5
5,TEIA,5.22
6,RVAC,≤ 0.25
7,LPRF,≤ 0.25
8,VFWD,≤ 0.25
9,DAPE,≤ 0.25
10,QDDV,≤ 0.25
11,VEGH,≤ 0.25
12,TCGP,1.63
13,NHSH,≤ 0.25
14,THGH,13.1
15,KLGH,≤ 0.25
16,SHSH,0.368
17,TLGH,12.5
18,KSGH,≤ 0.25
19,HFGH,≤ 0.25
20,TLGP,≤ 0.25
21,TCGH,23.5
22,THSH,12.3
23,NPCL,≤ 0.25
24,WFFE,≤ 0.25

row,Variant,enrichment ratio
1,IMHM,≤ 0.25
2,NGPM,≤ 0.25
3,PILN,≤ 0.25
4,REPM,≤ 0.25
5,FADW,≤ 0.25
6,TMTH,9.92
7,TMGH,15.3
8,TMGP,≤ 0.25
9,STKH,≤ 0.25
10,MMGV,≤ 0.25
11,MNYL,12
12,MNNL,0.29
13,KLYL,≤ 0.25
14,TTGD,0.456
15,MCYL,13
16,MEYL,3.47
17,MCGV,13.4
18,TTGM,28.6
19,MEGV,≤ 0.25
20,MLYL,10.2
21,YTGM,≤ 0.25
22,DQFA,≤ 0.25
23,KQAS,≤ 0.25
24,PFKG,≤ 0.25

row,Variant,enrichment ratio
1,NGPW,≤ 0.25
2,AAVK,≤ 0.25
3,MCVA,≤ 0.25
4,MCYI,27.7
5,NAHM,≤ 0.25
6,MCYK,≤ 0.25
7,TAHM,14.1
8,MCAY,4.41
9,KAHM,≤ 0.25
10,MCRM,≤ 0.25
11,MCDS,≤ 0.25
12,MCWM,16.4
13,MCCK,≤ 0.25
14,MCWI,18.3
15,LMRM,≤ 0.25
16,TVRL,0.897
17,LALM,8.02
18,FHFV,≤ 0.25
19,EESR,≤ 0.25
20,ICGM,≤ 0.25
21,KCGM,≤ 0.25
22,MAHM,14.7
23,KCAM,≤ 0.25
24,ICAM,17.4

row,Variant,enrichment ratio
1,FVHM,≤ 0.25
2,MCAM,12.2
3,FDHM,≤ 0.25
4,ICWM,≤ 0.25
5,THGM,12.3
6,TGGM,≤ 0.25
7,MKAM,≤ 0.25
8,GDQT,≤ 0.25
9,TWQT,≤ 0.25
10,IVCI,≤ 0.25
11,MCGM,12.2
12,MLAM,15.5
13,MKAK,≤ 0.25
14,MLWM,≤ 0.25
15,MCVM,≤ 0.25
16,MCDM,≤ 0.25
17,MLNM,≤ 0.25
18,MCAK,21.4
19,MKFL,0.755
20,MAAK,≤ 0.25
21,MNFL,14.1
22,TNFL,≤ 0.25
23,KFHC,≤ 0.25
24,RINI,≤ 0.25

row,Variant,enrichment ratio
1,PWSK,≤ 0.25
2,EKTT,≤ 0.25
3,YVYD,≤ 0.25
4,WNEY,≤ 0.25
5,VGWQ,1.18
6,FPFF,≤ 0.25
7,GAHW,≤ 0.25
8,GIYF,≤ 0.25
9,RKRF,≤ 0.25
10,LTYL,0.587
11,LSYL,11.2
12,LNYL,≤ 0.25
13,KCSQ,≤ 0.25
14,NCYL,≤ 0.25
15,TTDM,22.8
16,TCYL,16.2
17,MCSQ,11.6
18,ITDM,≤ 0.25
19,MQSQ,≤ 0.25
20,YTDM,≤ 0.25
21,KCYL,≤ 0.25
